Screens: PubChem BioAssay, National Center for Advancing Translational Sciences (NCATS)
This excerpt belongs to a sample that is enriched for hits.
KDM5B inhibitor: Primary screen for KDM5B Histone Demethylases FDH-coupled qHTS | Lysine-specific demethylase 5B (Homo sapiens), Q9UGL1 | Potency, µM (top dose mostly 57.7 µM), most hits filed as inhibitors | hit rate 2.6% among 220,000 | KDM5B demethylase, FDH-coupled NADH fluorescence (FDH is formaldehyde dehydrogenase); active means well fitted inhibition curve with a large enough effect; further: 0% is about no effect; nearly all actives have a fitted effect of over 70% in size
Target sequence (Q9UGL1 whole entry, looked up): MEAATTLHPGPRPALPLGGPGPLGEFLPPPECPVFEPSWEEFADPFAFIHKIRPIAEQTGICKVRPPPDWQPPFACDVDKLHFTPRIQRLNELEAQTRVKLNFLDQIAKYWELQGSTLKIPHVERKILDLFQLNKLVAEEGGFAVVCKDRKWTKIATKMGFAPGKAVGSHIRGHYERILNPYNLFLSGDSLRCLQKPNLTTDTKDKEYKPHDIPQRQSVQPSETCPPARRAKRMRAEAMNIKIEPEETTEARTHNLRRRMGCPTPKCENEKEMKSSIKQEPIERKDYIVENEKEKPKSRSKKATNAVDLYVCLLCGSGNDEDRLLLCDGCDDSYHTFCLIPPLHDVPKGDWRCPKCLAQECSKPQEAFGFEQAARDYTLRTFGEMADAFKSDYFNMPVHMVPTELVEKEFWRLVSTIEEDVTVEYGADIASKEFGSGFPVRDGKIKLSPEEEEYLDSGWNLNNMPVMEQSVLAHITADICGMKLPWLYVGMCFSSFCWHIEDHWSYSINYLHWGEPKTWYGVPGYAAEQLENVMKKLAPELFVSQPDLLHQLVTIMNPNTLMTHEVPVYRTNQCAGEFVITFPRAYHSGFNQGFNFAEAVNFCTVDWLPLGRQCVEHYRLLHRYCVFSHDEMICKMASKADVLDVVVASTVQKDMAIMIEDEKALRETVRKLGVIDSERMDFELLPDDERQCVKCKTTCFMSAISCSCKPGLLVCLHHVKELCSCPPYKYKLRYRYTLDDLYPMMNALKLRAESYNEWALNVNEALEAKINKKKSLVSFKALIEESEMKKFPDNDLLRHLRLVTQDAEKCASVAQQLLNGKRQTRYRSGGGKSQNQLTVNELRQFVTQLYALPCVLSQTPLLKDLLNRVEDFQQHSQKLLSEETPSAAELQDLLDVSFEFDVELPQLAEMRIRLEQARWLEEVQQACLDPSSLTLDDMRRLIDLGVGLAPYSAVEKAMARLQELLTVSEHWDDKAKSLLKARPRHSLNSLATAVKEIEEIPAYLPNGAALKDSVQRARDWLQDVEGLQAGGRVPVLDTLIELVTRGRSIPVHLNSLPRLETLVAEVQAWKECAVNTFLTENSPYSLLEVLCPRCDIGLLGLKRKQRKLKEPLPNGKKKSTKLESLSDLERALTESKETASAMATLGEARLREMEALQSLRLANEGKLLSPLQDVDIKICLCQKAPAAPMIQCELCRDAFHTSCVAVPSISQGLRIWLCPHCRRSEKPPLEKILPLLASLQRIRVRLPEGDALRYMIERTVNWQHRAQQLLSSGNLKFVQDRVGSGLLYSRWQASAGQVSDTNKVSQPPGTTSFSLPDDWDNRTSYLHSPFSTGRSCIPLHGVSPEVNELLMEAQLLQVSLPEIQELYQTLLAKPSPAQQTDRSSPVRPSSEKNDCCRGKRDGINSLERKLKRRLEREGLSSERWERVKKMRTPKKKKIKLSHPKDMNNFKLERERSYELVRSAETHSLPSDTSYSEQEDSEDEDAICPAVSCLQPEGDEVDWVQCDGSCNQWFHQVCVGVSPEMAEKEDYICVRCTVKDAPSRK
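Compound dilutions met 200 nM (final) KDM5BΔAP for 10 min at room temperature before substrate addition. The substrate mix held 12.5 µM H3K4me3 with cofactors 25 µM α-ketoglutarate and 50 µM Fe²⁺. NADH signal gain over 30 min defined activity.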
Numbers without * were called inactive. Potency means the concentration at half of the fitted maximal effect.

What do the screens show for `COC(CNC(=S)NC1CCCC1)OC`?
KDM5B inhibitor: inactive

How did COc1cc(OC)c(NC2CCOC2=O)cc1Cl (centres undefined) do in these assays?
KDM5B inhibitor: inactive

What do the screens show for `O=C(O)CCC(=O)N[C@H]1CCN2C(=O)c3cc(/C=C/c4ccccc4)ccc3NC(=O)[C@H]12`?
KDM5B inhibitor: 40µM*

Results for Cc1ccc2cccc(NC(=O)COc3ccccc3C)c2n1 ?
KDM5B inhibitor: inactive

What do the screens show for `COc1cc(CNC(=O)c2cnc3c(c2)N(C(=O)CCc2ccccc2)CCC3)cc(OC)c1`?
KDM5B inhibitor: inactive

What do the screens show for `CC(C)CN(C(=O)CC1COc2ccc(C(=O)N(C)C)cc2N1C)C1CC1` (centres undefined)?
KDM5B inhibitor: inactive

Results for CC(C)C(C(=O)NC(C)C1CC2CCC1C2)c1ccc(Cl)cc1 (centres undefined) ?
KDM5B inhibitor: inactive

How did COc1ccccc1NC(=O)CSc1nc(N2CCOCC2)c2c(c1C#N)CC(C)(C)OC2 do in these assays?
KDM5B inhibitor: inactive

Results for Cc1cccc(N2CCN(C(=O)c3noc4c3CCc3sccc3-4)CC2)c1C ?
KDM5B inhibitor: inactive

How did Clc1cc(NCCc2ccccn2)n2nccc2n1 do in these assays?
KDM5B inhibitor: inactive

How did COC(=O)[C@@H](CCSC)NC(=O)Nc1ccc(OC)c(Cl)c1 do in these assays?
KDM5B inhibitor: inactive

What do the screens show for `O=C(Cc1cccs1)N1CCCN(CCc2ccccc2)c2ccccc21`?
KDM5B inhibitor: 22µM*

What do the screens show for `O=C(Nc1ccc(Cl)cc1)c1ccc2c3c(cccc13)CC2`?
KDM5B inhibitor: inactive

What do the screens show for `Cn1ccc2cc(S(=O)(=O)N3CCN(C(=O)Nc4ccccc4F)CC3)ccc21`?
KDM5B inhibitor: inactive

Results for COc1cccc(CNC(=O)c2ccc(CNC(=O)OC(C)(C)C)cc2)c1 ?
KDM5B inhibitor: inactive

Results for Cc1cc(SCC(=O)Nc2c(F)cccc2F)nc2ccccc12 ?
KDM5B inhibitor: inactive

How did c1ccc(N2CCN(C3CCCN(Cc4cn[nH]c4C4CCCCC4)C3)CC2)cc1 (centres undefined) do in these assays?
KDM5B inhibitor: inactive

How did CN(C)c1ccc2nnc(-c3cc(C(=O)NCc4ccccc4)ccn3)n2n1 do in these assays?
KDM5B inhibitor: inactive

How did Cc1nc(N2CCCC2)cc(N2CCN(C(=O)c3cccc(C(F)(F)F)c3)CC2)n1 do in these assays?
KDM5B inhibitor: inactive

Results for O=C(c1cc(F)ccc1F)N1CCCC(c2nn[nH]n2)C1 (centres undefined) ?
KDM5B inhibitor: inactive

Results for O=C1NC2(CCN(Cc3ccc(F)cc3)CC2)Oc2ccccc21 ?
KDM5B inhibitor: inactive

Results for O=C1Nc2ccc(-c3ccccc3F)cc2C(=O)N2CCN(C(=O)c3ccccc3)C[C@H]12 ?
KDM5B inhibitor: 40µM*

What do the screens show for `CS(=O)(=O)N1CCCC(C(=O)NCCN2CCc3ccccc3C2)CCNC(=O)CC1` (centres undefined)?
KDM5B inhibitor: inactive

Results for O=C(Cc1cccs1)N1CCCN(c2cc(-c3ccc(Br)cc3)[nH]n2)CC1 ?
KDM5B inhibitor: inactive

What do the screens show for `CCCCCn1nc(C(=O)N2CCC(C(=O)Nc3ccc4c(c3)OCO4)CC2)c2ccccc2c1=O`?
KDM5B inhibitor: inactive

Results for O=C1CCN(C(=O)c2ccsc2)CCCC(c2nc(-c3cnccn3)no2)CCN1 (centres undefined) ?
KDM5B inhibitor: inactive

What do the screens show for `CCCCn1c(=O)n(CC(O)COc2cccc3ccccc23)c(=O)c2c1ncn2C1CCCC1` (centres undefined)?
KDM5B inhibitor: inactive

How did COc1ccc(-c2ccc3c(n2)CN(Cc2ccccc2)C(=O)CO3)cc1F do in these assays?
KDM5B inhibitor: 20µM*

How did Cc1nc(SCC(=O)NC23CC4CC(CC(C4)C2)C3)n(C2CC2)c1C do in these assays?
KDM5B inhibitor: inactive

How did O=C(CCc1ncc(-c2ccc(F)cc2)o1)N1CCN(S(=O)(=O)c2ccc(F)cc2)CC1 do in these assays?
KDM5B inhibitor: inactive

Results for Cc1ccc(NC(=O)c2cc3c(N4CCSCC4)nc(C)cn3n2)c(F)c1 ?
KDM5B inhibitor: 28µM*

Results for CCC1(N2CCN(S(=O)(=O)c3cccs3)CC2)CCN(S(C)(=O)=O)C1 (centres undefined) ?
KDM5B inhibitor: inactive

Results for O=C(O)C[C@@H]1CCN(S(=O)(=O)c2ccc(Cl)cc2)C[C@@H]1CC1=NCCc2cc(F)ccc21 ?
KDM5B inhibitor: inactive

Results for CN(C)c1ccc(-c2nc(C3CC(=O)N(c4ccc(F)cc4)C3)no2)cc1 (centres undefined) ?
KDM5B inhibitor: 32µM*

Results for O=C(CCc1cc(=O)[nH]o1)N[C@H](C1CCNCC1)C1CC(O)C1 (some centres undefined) ?
KDM5B inhibitor: inactive

What do the screens show for `O=C(c1ccc(-c2ccccc2)cc1)N1C[C@@H]2C[C@H](C1)c1ccc(NS(=O)(=O)c3cccc(F)c3)c(=O)n1C2`?
KDM5B inhibitor: inactive

Results for CNC(=O)CCS(=O)(=O)Cc1coc(-c2ccc(C)cc2C)n1 ?
KDM5B inhibitor: inactive

What do the screens show for `COCCN1Cc2ccc(NCC(C)C)nc2C(C)(C(=O)Nc2cccc(F)c2)C1` (centres undefined)?
KDM5B inhibitor: 32µM*

What do the screens show for `O=C(COc1ccccc1)Nc1ccc(-c2nc3cc(Cl)ccc3o2)cc1`?
KDM5B inhibitor: inactive

What do the screens show for `Cc1cnc(C(=O)NC2C[C@H]3CC[C@@H](C2)N3C(=O)C2CCCCC2)cn1` (some centres undefined)?
KDM5B inhibitor: inactive

How did Cc1csc(NC(=O)[C@@H]2CCC[C@@H](NCC3CC3)CN(C)C(=O)C2)n1 do in these assays?
KDM5B inhibitor: inactive

What do the screens show for `O=C(CCc1ncc(-c2ccc(F)cc2F)o1)N1CCN(S(=O)(=O)c2cc(F)ccc2F)CC1`?
KDM5B inhibitor: inactive

What do the screens show for `CCC(C)(C(=O)NC1CCCC1)N(C(=O)CNC(=O)c1ccccc1)c1ccc(C)cc1` (centres undefined)?
KDM5B inhibitor: inactive

Results for COc1ccccc1CC(=O)N1CCC[C@H]1c1nc(-c2ccc(OC)c(OC)c2)no1 ?
KDM5B inhibitor: inactive

Results for N#Cc1ccc(C(=O)N2CC[C@@H](CC(=O)O)[C@@H](CC3=NCCc4ccccc43)C2)cc1 ?
KDM5B inhibitor: inactive

Results for O=C(CCCc1nc2ccccc2s1)NC1CCSc2c(F)cccc21 (centres undefined) ?
KDM5B inhibitor: inactive

What do the screens show for `Cn1c(SCC(=O)NCc2cccs2)nnc1-c1ccc2c(c1)OCCCO2`?
KDM5B inhibitor: inactive

What do the screens show for `Cn1c(C(=O)NCc2ccoc2)nc2nc(-c3ccccc3)c(Cl)cc21`?
KDM5B inhibitor: 35µM*

How did CC(Nc1nc2c(c(=O)[nH]c(=O)n2C)n1CCCc1ccccc1)c1ccccc1 (centres undefined) do in these assays?
KDM5B inhibitor: inactive

What do the screens show for `O=C(c1noc(-c2ccc(F)cc2)n1)N1CCN(c2ccccc2F)CC1`?
KDM5B inhibitor: 32µM*

Results for O=C(NCCn1ccn2nc(-c3ccc(F)cc3)cc2c1=O)c1cccc2[nH]ccc12 ?
KDM5B inhibitor: 28µM*

What do the screens show for `CCCCN(CC)C(=O)CCNC(=O)Cn1cnc2sc3c(c2c1=O)CCCC3`?
KDM5B inhibitor: inactive

Results for c1ccc2cc(-c3noc([C@@H]4Cc5nc[nH]c5CN4CC4CCCCC4)n3)ccc2c1 ?
KDM5B inhibitor: 28µM*

What do the screens show for `CC(C)NC(=O)N[C@H]1CCN2C(=O)c3cc(-c4ccc(Cl)cc4)ccc3NC(=O)[C@H]12`?
KDM5B inhibitor: 32µM*

How did COc1ccc(/C=N/OCC(=O)OCC(=O)c2ccc(Cl)cc2)cc1 do in these assays?
KDM5B inhibitor: inactive
